Measurements: the supplement of paper PMC6555819

The sequences below were run on RARg homodimer (NR concentration 270 nM) (assay: PBM binding z-score (relative to random genomic background probes); higher = stronger binding; sequences stand for … in GC…GCGATTGACAGCGTAGAATGAAGG).
How it was run: (§1)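 Regression normalization was applied to scanned fluorescence from custom Agilent 4×180K protein-binding microarrays. Before scanning, arrays were incubated 1 h with ligand-free nuclear receptor dimers, and binding was detected with antibodies against each partner (one per run). Binding z-scores use the random background probes as reference.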
ACATGTAGGTTATCGGGTCATTCAGTTTGCGCAT was tested, and the PBM binding z-score was 2.41. Work on CCTACTGAGCCATCAGGTCATTGATATCAACGTT yielded a PBM binding z-score of 1.69. GCTATTAGTTGAAAGGGCCACCGAATGATTCTCG gave a PBM binding z-score of 0.583. With TCTATTTGTTGAAGGGCAACCGACGAGTCCGTTT the PBM binding z-score was 1.07. TGAATGAGGTCATAAGATCAGGGAACGTTGCAAA was tested, and the PBM binding z-score was 5. Work on ATCTCTTGGTAAAGATAGTTCAGTGAATGCAAAT yielded a PBM binding z-score of 0.734. With ATCTCTAGGTAGCAAGTTCAGTGAAAGAGAGGAC the PBM binding z-score was 0.963. Work on ATCTCTAGGTAAAAGTCCAGTGAATCCCGAGGAT yielded a PBM binding z-score of 0.393. AGTCAAAGTTCATCTAGGAAACGTAAGATATGCT was tested, and the PBM binding z-score was 6.42. CCGAGCAGGTTATGGGGCATTCAGGCAACGGTGA gave a PBM binding z-score of 0.573. Sequence CCGACTGGGGCATAAGGTTACCCTAAGCCAGCCC has a PBM binding z-score of 0.806. CCTTACAGGTCACTCCAGGTTATAGCATCGGAGT was tested, and the PBM binding z-score was 4.71. Sequence CGAAATAGGTCAAGGACAGTGAATCTCCGCACGC has a PBM binding z-score of 6.01. AGAACGAGGCCACGCTGAGTTGATAGCAGAGTAG gave a PBM binding z-score of 1.22. For CCTGCTAGGTCAATGGTAAGCTAAAGCAGCTCGC, the PBM binding z-score was 3.82. Sequence AGAATAAGGTTATACGTAGATCAGGGAAGAAAGT has a PBM binding z-score of 1.25. TCTATTAGTTGAAGGGCAACCGCCGAGTCCGTTT gave a PBM binding z-score of 0.651. With ATATCTAGGTAACCAAGTTCAGTGAATGCCGAAC the PBM binding z-score was 0.923. Work on CAGCCTAGGTCAGGTCCAGTATAGGAGGAACGTT yielded a PBM binding z-score of 3.33. In the case of TCGAGTAGGTTACCAATGGGGCATTAAGCTTTCT, the PBM binding z-score is reported as 0.213. For TCTTGTAGATCAACAGGAGGCTAAGAAAGATCGA, the PBM binding z-score was -0.13. In the case of TTAGCAAGGTGAGCTGAGGTCGTTGATCCAACTC, the PBM binding z-score is reported as 0.726. TTTAGCAGGCCAGAGGGTCACTCAAGAGGTACGG showed a PBM binding z-score of 2.02. With AGAACGAGGTTAAGATCAGGGAAACAGAATACAT the PBM binding z-score was 1.62. ATCTCTATGTAAGACTCAGTTCAGTGAAGAACGC was tested, and the PBM binding z-score was 0.0537. With CAAACTAGATCACGAAAGGTCAAAGTCGAATGAC the PBM binding z-score was 5.31. With ATCTCTTGGTAACCAAGTTCAGTGAATGCCGAAC the PBM binding z-score was 0.417. TCTAGCAGGCCGGAGGGTCACTCAAGAGGTACGG showed a PBM binding z-score of 1.52. Work on CTACCAAGGTGAACAAGGTCGTTGATTACTATTC yielded a PBM binding z-score of 1.67. CAAACTAGGTCAAGAGTTCAAAGTCCGCTTCCCG gave a PBM binding z-score of 6.48. For GATACATGGTCAAGGCCAGAGTACGCGTATTGAT, the PBM binding z-score was 0.985. In the case of AGTCAAAGTTCATCTATGTAACGTAAGATATGCT, the PBM binding z-score is reported as 6.01. For TTACCAGGGTGAGCTGAGGTCGTTGATCCAACTC, the PBM binding z-score was 0.39. Sequence ACTAGCAGGCCATGGGTCACTCAAGATTAGTCCG has a PBM binding z-score of 2.07. For CCTACTGGGCCACGAAAGGTTATTGATTCAGTGA, the PBM binding z-score was 1.08. CCAGATAGGTGAGAAGGTAACTCAGCCTCGATTA gave a PBM binding z-score of 0.649. CCTAGCAGGCCAGGGTCAATCAAGCATTTCGCTT gave a PBM binding z-score of 2.33. For GCTGCTAGGTCAATTGATGGTCAGCTAAAGCTCG, the PBM binding z-score was 4.03. ACTAGCAGGCCAAGGGGCACTCAAGATTAGTCCG showed a PBM binding z-score of 0.766. GCGCGGAGGACAAGGTCAGAGCTTTGTCCGTAGA was tested, and the PBM binding z-score was 3.32.

The sequences below were run on RXRa DBDmut IVT, anti-RXR (DBD mutation: RXRa K156A/R161A, NR concentration 90 nM) in the same assay as above.
How it was run: as §1
Work on ACATGTAGGTTATCGGGTCATTCAGTTTGCGCAT yielded a PBM binding z-score of 1.87. For CCTACTGAGCCATCAGGTCATTGATATCAACGTT, the PBM binding z-score was 1.17. With GCTATTAGTTGAAAGGGCCACCGAATGATTCTCG the PBM binding z-score was 0.436. TCTATTTGTTGAAGGGCAACCGACGAGTCCGTTT was tested, and the PBM binding z-score was 1.55. Work on TGAATGAGGTCATAAGATCAGGGAACGTTGCAAA yielded a PBM binding z-score of 3.74. Work on ATCTCTTGGTAAAGATAGTTCAGTGAATGCAAAT yielded a PBM binding z-score of 0.404. ATCTCTAGGTAGCAAGTTCAGTGAAAGAGAGGAC was tested, and the PBM binding z-score was 0.543. Work on ATCTCTAGGTAAAAGTCCAGTGAATCCCGAGGAT yielded a PBM binding z-score of -0.403. Sequence AGTCAAAGTTCATCTAGGAAACGTAAGATATGCT has a PBM binding z-score of 4.79. CCGAGCAGGTTATGGGGCATTCAGGCAACGGTGA was tested, and the PBM binding z-score was -0.126. CCGACTGGGGCATAAGGTTACCCTAAGCCAGCCC showed a PBM binding z-score of -0.487. For CCTTACAGGTCACTCCAGGTTATAGCATCGGAGT, the PBM binding z-score was 2.2. In the case of CGAAATAGGTCAAGGACAGTGAATCTCCGCACGC, the PBM binding z-score is reported as 1.55. AGAACGAGGCCACGCTGAGTTGATAGCAGAGTAG showed a PBM binding z-score of 0.267. CCTGCTAGGTCAATGGTAAGCTAAAGCAGCTCGC was tested, and the PBM binding z-score was 1.66. AGAATAAGGTTATACGTAGATCAGGGAAGAAAGT showed a PBM binding z-score of 1.2. TCTATTAGTTGAAGGGCAACCGCCGAGTCCGTTT was tested, and the PBM binding z-score was 1.57. ATATCTAGGTAACCAAGTTCAGTGAATGCCGAAC showed a PBM binding z-score of 0.824. With CAGCCTAGGTCAGGTCCAGTATAGGAGGAACGTT the PBM binding z-score was -0.0428. TCGAGTAGGTTACCAATGGGGCATTAAGCTTTCT gave a PBM binding z-score of 0.338. Sequence TCTTGTAGATCAACAGGAGGCTAAGAAAGATCGA has a PBM binding z-score of 0.0884. In the case of TTAGCAAGGTGAGCTGAGGTCGTTGATCCAACTC, the PBM binding z-score is reported as -0.339. Work on TTTAGCAGGCCAGAGGGTCACTCAAGAGGTACGG yielded a PBM binding z-score of -0.755. Sequence AGAACGAGGTTAAGATCAGGGAAACAGAATACAT has a PBM binding z-score of 1.03. ATCTCTATGTAAGACTCAGTTCAGTGAAGAACGC was tested, and the PBM binding z-score was 0.294. CAAACTAGATCACGAAAGGTCAAAGTCGAATGAC was tested, and the PBM binding z-score was 1.47. ATCTCTTGGTAACCAAGTTCAGTGAATGCCGAAC showed a PBM binding z-score of 1.2. TCTAGCAGGCCGGAGGGTCACTCAAGAGGTACGG was tested, and the PBM binding z-score was 0.00965. Work on CTACCAAGGTGAACAAGGTCGTTGATTACTATTC yielded a PBM binding z-score of 1.41. CAAACTAGGTCAAGAGTTCAAAGTCCGCTTCCCG was tested, and the PBM binding z-score was 3.87. Work on GATACATGGTCAAGGCCAGAGTACGCGTATTGAT yielded a PBM binding z-score of -0.244. For AGTCAAAGTTCATCTATGTAACGTAAGATATGCT, the PBM binding z-score was 4.69. TTACCAGGGTGAGCTGAGGTCGTTGATCCAACTC showed a PBM binding z-score of -0.148. For ACTAGCAGGCCATGGGTCACTCAAGATTAGTCCG, the PBM binding z-score was -0.507. CCTACTGGGCCACGAAAGGTTATTGATTCAGTGA gave a PBM binding z-score of -0.0139. Work on CCAGATAGGTGAGAAGGTAACTCAGCCTCGATTA yielded a PBM binding z-score of 0.238. CCTAGCAGGCCAGGGTCAATCAAGCATTTCGCTT was tested, and the PBM binding z-score was 0.381. Work on GCTGCTAGGTCAATTGATGGTCAGCTAAAGCTCG yielded a PBM binding z-score of 1.37. For ACTAGCAGGCCAAGGGGCACTCAAGATTAGTCCG, the PBM binding z-score was -0.00995. In the case of GCGCGGAGGACAAGGTCAGAGCTTTGTCCGTAGA, the PBM binding z-score is reported as 0.639.
